System: Aedes aegypti larvae
Test: larval motility relative to same well at 0 h (fraction); higher = more motile (less active compound), active = 0.4 or less
Settings: 10 µM
Outline: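 Each 96-well plate held about 10 Aedes aegypti larvae per well in 100 µL, along with solvent and larvicide control wells. Compounds were present at 10 µM with 1% v/v DMSO, and INVAPP recorded 200-frame movies at 100 ms intervals at 0, 2 and 24 h. Relative motility divides each well's score by its baseline score from the first recording, with the median taken across independent larval batches, of which there were three.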

Row | Compound | larval motility (2 h) | larval motility (24 h)
1 | NCC(=O)Nc1ccc(-n2nc(C(F)(F)F)cc2-c2ccc3c(ccc4ccccc43)c2)cc1 | 0.799 (inactive) | 1.81 (inactive)
2 | CC(C)Nc1ncnc2c1cnn2-c1ccc(Cl)cc1 | 0.689 (inactive) | 0.773 (inactive)
3 | NCc1ccc(S(N)(=O)=O)cc1 | 0.675 (inactive) | 0.66 (inactive)
4 | CC(C)Cn1c(=O)n(C)c(=O)c2c(-c3cncn3C)n(Cc3cccc4ccccc34)nc21 | 0.612 (inactive) | 0.874 (inactive)
5 | O=C(O)c1cc(-c2ccc(Br)cc2)nc2ccc(Cl)cc12 | 1.05 (inactive) | 0.76 (inactive)
6 | O=C(CCCC(F)(F)F)N1CCC(c2nc(-c3nccs3)no2)CC1 | 0.824 (inactive) | 1.08 (inactive)
7 | O=S(=O)(Nc1cccc2cccnc12)c1ccccc1 | 0.587 (inactive) | 0.61 (inactive)
8 | C=C[C@]1(C)C[C@@H](OC(=O)CS[C@@H]2C[C@H]3CC[C@@H](C2)N3C)[C@]2(C)[C@H](C)CC[C@]3(CCC(=O)[C@H]32)[C@@H](C)[C@@H]1O | 0.606 (inactive) | 0.545 (inactive)
9 | CC(C)(C)NC(=O)[C@@H]1CN(Cc2cnc3occc3c2)CCN1C[C@@H](O)C[C@@H](Cc1ccccc1)C(=O)N[C@H]1c2ccccc2C[C@H]1O | 0.857 (inactive) | 0.932 (inactive)
10 | C[C@@H]1O[C@@H]1P(=O)(O)O | 0.617 (inactive) | 0.856 (inactive)
11 | CC(Oc1ccc(Cl)cc1Cl)C(=O)NCc1ccc2c(c1)OCO2 (stereo not given) | 0.508 (inactive) | 0.902 (inactive)
12 | O[C@@](Cn1cnnn1)(c1ccc(F)cc1F)C(F)(F)c1ccc(-c2ccc(OCC(F)(F)F)cc2)cn1 | 0.718 (inactive) | 0.564 (inactive)
13 | Clc1ccc(Cn2c(CN3CCCC3)nc3ccccc32)cc1 | 1.09 (inactive) | 1.28 (inactive)
14 | COc1c(F)c(F)cc2c(=O)c(C(=O)O)cn(C3CC3)c12 | 0.765 (inactive) | 1.08 (inactive)
15 | CC[C@H]1OC(=O)[C@H](C)[C@@H](O[C@H]2C[C@@](C)(OC)[C@@H](O)[C@H](C)O2)[C@H](C)[C@@H](O[C@@H]2O[C@H](C)C[C@H](N(C)C)[C@H]2O)[C@](C)(O)C[C@@H](C)C(=O)[C@H](C)[C@@H](O)[C@]1(C)O | 1.03 (inactive) | 0.824 (inactive)
16 | CC(C)(C)NC(=O)N[C@H](C(=O)N1C[C@H]2[C@@H]([C@H]1C(=O)NC(CC1CCC1)C(=O)C(N)=O)C2(C)C)C(C)(C)C (stereo not given in full) | 0.758 (inactive) | 0.813 (inactive)
17 | CC(C)(C)c1ccc(Oc2ccc(N)cc2)cc1 | 0.91 (inactive) | 1.33 (inactive)
18 | CCN(CC)CCn1c(=N)n(CC(O)COc2ccc(Cl)cc2Cl)c2ccccc21 (stereo not given) | 0.783 (inactive) | 0.86 (inactive)
19 | Nc1cc(-c2nc3ccccc3[nH]2)n[nH]c1=O | 1.17 (inactive) | 1.18 (inactive)
20 | O=C(/C=C\n1cnc(-c2cc(C(F)(F)F)cc(C(F)(F)F)c2)n1)NNc1ccccn1 | 1.12 (inactive) | 1.17 (inactive)
21 | CCCCc1ccc(-c2cc(C(=O)O)cc(-c3ccc(Cl)cc3)n2)cc1 | 0.642 (inactive) | 0.563 (inactive)
22 | Cn1c2ccccc2c(=O)c2c(O)cccc21 | 1.15 (inactive) | 1.13 (inactive)

Row | Compound | larval motility (2 h) | larval motility (24 h)
23 | CC1(C)Cc2c(C#N)c(SCCc3ccccc3)nc(N3CCOCC3)c2CO1 | 0.485 (inactive) | 1.28 (inactive)
24 | O=c1ccc2ncc(=O)n3c2n1CC3CN1CCC(NCc2cc3c(cn2)OCCC3)CC1 (stereo not given) | 0.641 (inactive) | 0.964 (inactive)
25 | C[C@@H](c1nc(-c2ccc(C#N)cc2)cs1)[C@](O)(Cn1cncn1)c1ccc(F)cc1F | 0.723 (inactive) | 0.498 (inactive)
26 | CC(C)N(c1cc(-c2ccccc2)sc1C(=O)O)C(=O)[C@H]1CC[C@H](C)CC1 | 0.697 (inactive) | 0.742 (inactive)
27 | O=C(O)c1ccc(-c2ccc(O[C@H]3O[C@H](CO)[C@@H](O)[C@H](O)[C@@H]3O)cc2)cc1 | 0.798 (inactive) | 1.22 (inactive)
28 | CSC[C@H]1CN(Cc2c[nH]c3c(N)ncnc23)C[C@@H]1O | 1.02 (inactive) | 0.589 (inactive)
29 | Cc1ccc(S(=O)(=O)Nc2cccc3cccnc23)cc1 | 1.02 (inactive) | 0.566 (inactive)
30 | O=C(O)COc1cccc2c1CC[C@](O)(COC(=O)N(c1ccccc1)c1ccccc1)C2 | 0.909 (inactive) | 0.745 (inactive)
31 | CC[C@@]1(O)C(=O)OCc2c1cc1n(c2=O)Cc2cc3c([N+](=O)[O-])cccc3nc2-1 | 0.324 (active) | 0.433 (inactive)
32 | CC(C)/N=c1\cc2n(-c3ccc(Cl)cc3)c3ccccc3nc-2cc1Nc1ccc(Cl)cc1 | 0.957 (inactive) | 0.786 (inactive)
33 | CC(C)c1ccc(COc2cccc(-c3cc(S(C)=O)c(C#N)c(=O)[nH]3)c2)cc1 (stereo not given) | 0.682 (inactive) | 0.447 (inactive)
34 | Cc1ccc(C)c(OCCCCCCN2C[C@H](O)[C@@H](O)[C@H](O)[C@H]2CO)c1 | 0.635 (inactive) | 0.552 (inactive)
35 | OB1OCc2cc(Cl)ccc21 | 0.664 (inactive) | 1.04 (inactive)
36 | CCOC(=O)/C=C/[C@H](C[C@@H]1CCNC1=O)NC(=O)[C@H](CC)n1cccc(NC(=O)c2cc(C)on2)c1=O | 1.27 (inactive) | 0.871 (inactive)
37 | CCNC(=O)Nc1cc2c(-c3ccnc(C)c3)ccc(CNC(=O)OC)c2cn1 | 0.695 (inactive) | 0.931 (inactive)
38 | COc1ccc(C[C@@H](C)[C@@H](C)Cc2ccc(OC)c(OC)c2)cc1OC | 0.799 (inactive) | 0.813 (inactive)
39 | Clc1cc2nc(C3CCNCC3)n(Cc3ccc(CNCCc4cnc[nH]4)cc3)c2cc1Cl | 0.575 (inactive) | 0.981 (inactive)
40 | CCc1cc(CCCOc2c(C)cc(-c3noc(C(F)(F)F)n3)cc2C)on1 | 0.695 (inactive) | 0.658 (inactive)
41 | CO/N=C(\C(=O)N[C@@H]1C(=O)N2C(C(=O)OCOC(=O)C(C)(C)C)=C(/C=C\c3scnc3C)CS[C@H]12)c1csc(N)n1 | 1.51 (inactive) | 1.18 (inactive)
42 | CCOC(=O)N1CCN(c2ccc(Cl)cc2)CC1 | 1.05 (inactive) | 1.36 (inactive)
43 | COC(=O)Nc1nc2cc(Sc3ccccc3)ccc2[nH]1 | 0.997 (inactive) | 0.306 (active)
44 | C=CCc1cc(Cc2cnc(N)nc2N)cc(OC)c1O | 1.05 (inactive) | 1.18 (inactive)

Row | Compound | larval motility (2 h) | larval motility (24 h)
45 | Fc1ccc(-c2nc(-c3c[nH]c4ccc(Br)cc34)[nH]c2-c2ccc(F)cc2)cc1 | 0.737 (inactive) | 0.9 (inactive)
46 | COc1cc2c(O)c3c(c(-c4ccc5c(c4)OCO5)c2cc1OC)C(=O)OC3 | 0.887 (inactive) | 0.868 (inactive)
47 | CC[C@H](CO)Nc1nc(NCc2ccccc2)c2ncn(C(C)C)c2n1 | 0.799 (inactive) | 0.755 (inactive)
48 | Nc1nc(=O)c(Br)c(-c2cccc(Cl)c2)[nH]1 | 0.895 (inactive) | 0.972 (inactive)
49 | CCCCSc1nc(N)c2[nH]c(=O)c(=O)n(Cc3ccccc3)c2n1 | 0.896 (inactive) | 1.51 (inactive)
50 | NC(=O)c1nccn([C@@H]2O[C@H](CO)[C@@H](O)[C@H]2O)c1=O | 0.824 (inactive) | 1.16 (inactive)
51 | O=c1cc(NCCCN[C@@H]2CCOc3c(Br)cc(Br)cc32)[nH]c2ccsc12 | 0.659 (inactive) | 1.28 (inactive)
52 | NC(=O)c1ccccc1NC(=O)c1ccc(C(=O)Nc2ccccc2C(N)=O)cc1 | 0.724 (inactive) | 0.755 (inactive)
53 | Fc1cccc(Cl)c1C1CC(c2ccc(Cl)cc2)Nc2nnnn21 (stereo not given) | 1.01 (inactive) | 1.08 (inactive)
54 | COc1ccc2c(c1OC)C(=O)OC2C1c2c(cc3c(c2OC)OCO3)CCN1C (stereo not given) | 0.987 (inactive) | 0.828 (inactive)
55 | COc1ccc(NC(=O)c2cc3ccccn3n2)cc1 | 0.48 (inactive) | 0.782 (inactive)
56 | O=c1[nH]c(=O)n(Cc2cccc(Oc3ccccc3)c2)cc1Nc1ccccc1 | 0.698 (inactive) | 0.791 (inactive)
57 | O=S(=O)(NCB(O)O)c1ccc(-c2nnn[nH]2)cc1C(F)(F)F | 0.999 (inactive) | 1.46 (inactive)
58 | N#C/C(=C1/SC[C@H](c2ccc(Cl)cc2Cl)S1)n1ccnc1 | 0.983 (inactive) | 1 (inactive)
59 | COc1cc(NCc2ccc3nc(N)nc(N)c3c2C)cc(OC)c1OC | 0.5 (inactive) | 0.356 (active)
60 | CCCCCc1ccc(C(=O)NCCn2cc(CCCCCc3cnc(N)[nH]3)nn2)cc1 | 0.643 (inactive) | 0.914 (inactive)
61 | Nc1nnc(-c2ccc(Cl)cc2)s1 | 0.916 (inactive) | 0.877 (inactive)
62 | O=C(NCc1ccccc1Cl)c1cnc2ccccc2n1 | 1.23 (inactive) | 0.674 (inactive)
63 | CCc1cc(CCC(=O)Nc2ccccc2O)c(=O)[nH]c1C | 0.689 (inactive) | 0.991 (inactive)
64 | Cc1ccc(NC(=O)c2ccc(CN3CCN(C)CC3)cc2)cc1Nc1nccc(-c2cccnc2)n1 | 0.64 (inactive) | 0.702 (inactive)
65 | COc1cc(NC(=O)CN2C(=O)NC(c3ccccc3)(c3ccccc3)C2=O)cc(OC)c1 | 0.866 (inactive) | 1.08 (inactive)
